# Sampled rows, rich in hits. Any-hit rate of the full collection: about 1.6%.
# HTR5A inv ag = counter-screen for OPRM1-OPRD1 inverse agonists: human HTR5A inverse agonism; actives 0.083% (n = 340,000); inhibition, % at 9.3 µM; HTR5A cell line, luminescence; AID 504634; in the data active = inhibition mostly above about 23%, no sharp cut-off; inactive = mostly below about 18%;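 also: 0% = cells with DMSO and 100% = no-cell wells with DMSO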
# HTR5A ag ctr = activates human HTR5A in OPRM1-OPRD1 agonist counter-screen | P47898 | HTR5A agonist assay, luminescence, cell-based | activation, % at 9.3 µM | actives 0.61% (n = 340,000); in the data active = activation mostly above about 9.5%, no sharp cut-off; inactive = mostly below about 7.6%;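 also: 0% = cells with vehicle only and 100% = reference agonist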
# m5-HT2A agonist = mouse HTR2A agonism via beta-arrestin recruitment | P35363 | CHO-K1 mHTR2A beta-arrestin complementation, luminescence; percent of 30 µM serotonin response | activation, % at 7.6 µM | actives 0.66% (n = 360,000) | AID 624169;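 active = activation above a run cutoff, the mean activation of all tested compounds plus 3 SD, cut at about 14% in these data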;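 also: 0% = plate median of compound wells and 100% = 30 µM serotonin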
# OPRM1-OPRD1 inv = inverse agonists of human mu-delta opioid receptor heterodimerization. P35372+P41143. cell-based MOR-DOR heterodimer luminescence, inverse agonism. inhibition, % at 9.3 µM. actives 0.21% (n = 340,000). AID 504357; in the data active = inhibition above about 22%, passing the limit was not always enough;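 also: 0% = cells with DMSO and 100% = wells without cells with DMSO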
# Target sequence (P35372 whole entry, looked up): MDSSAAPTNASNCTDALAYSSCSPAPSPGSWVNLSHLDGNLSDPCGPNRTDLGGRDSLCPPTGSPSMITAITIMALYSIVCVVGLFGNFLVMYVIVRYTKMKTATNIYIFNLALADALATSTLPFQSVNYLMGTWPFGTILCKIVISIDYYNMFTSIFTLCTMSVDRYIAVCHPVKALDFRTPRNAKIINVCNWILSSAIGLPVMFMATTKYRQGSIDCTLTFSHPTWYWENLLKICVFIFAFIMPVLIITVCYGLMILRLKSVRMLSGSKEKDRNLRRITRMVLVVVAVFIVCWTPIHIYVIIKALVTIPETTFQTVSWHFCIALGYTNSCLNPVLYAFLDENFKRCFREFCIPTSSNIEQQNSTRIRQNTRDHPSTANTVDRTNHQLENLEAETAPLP
# Target sequence (P41143 whole entry, looked up): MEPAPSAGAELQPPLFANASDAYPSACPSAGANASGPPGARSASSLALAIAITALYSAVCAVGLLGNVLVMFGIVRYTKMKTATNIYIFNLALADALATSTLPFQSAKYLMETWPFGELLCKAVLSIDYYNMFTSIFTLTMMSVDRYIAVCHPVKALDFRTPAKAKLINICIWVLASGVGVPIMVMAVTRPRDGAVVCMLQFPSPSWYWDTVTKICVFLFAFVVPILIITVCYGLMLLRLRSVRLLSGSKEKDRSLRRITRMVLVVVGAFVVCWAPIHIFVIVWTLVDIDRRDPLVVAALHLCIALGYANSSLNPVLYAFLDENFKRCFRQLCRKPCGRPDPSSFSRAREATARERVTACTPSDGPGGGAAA
# MOR-DOR ag-1 = OPRM1-OPRD1 heterodimerization agonism. P35372+P41143. cells, luminescence. activation, % at 9.3 µM. actives 0.3% (n = 340,000). AID 504326;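 also: 0% = vehicle-treated cells and 100% = reference agonist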
# MOR-DOR ag-2 = counter-screen for HTR5A agonists: OPRM1-OPRD1 heterodimerization agonism; shares compounds with HTR5A ag ctr; U2OS counter-screen cells, complementation luminescence, 3 h; AID 504913; actives 13% (n = 800); activation, % at 9.3 µM
# HTR5A ag confirm = confirmation of human HTR5A agonists; shares compounds with HTR5A ag ctr; HTR5A agonist cell assay, luminescence; activation, % at 9.3 µM; actives 17% (n = 800); AID 504915; in the data active = activation above about 17%;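 also: 0% = cells with vehicle only and 100% = full reference agonist response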
# Active calls of the source: *; x = no result given. Rule as the data show it, unless noted: active = activation above about 18%; inactive = the rest.
SMILES,HTR5A inv ag,HTR5A ag ctr,m5-HT2A agonist,OPRM1-OPRD1 inv,MOR-DOR ag-1,MOR-DOR ag-2,HTR5A ag confirm
CC(=O)Nc1sc2c(c1-c1nc3ccccc3s1)CN(C(C)C)CC2,1.0,-3.5,-14.5,13.0,-2.4,x,x
O=C(NCCc1c[nH]c2ccccc12)C(=O)Nc1cc2c3c(c1)CC(=O)N3CCC2,-39.4,16.1*,1.3,1.1,-0.2,31.3*,13.3
CC1(C)Cc2c(C#N)c(SCCC#N)nc(N3CCOCC3)c2CS1,-8.3,14.6*,-0.7,0.7,-0.1,0.9,2.9
CC(C)NC(=O)C1(C)CSCC(=O)N1C1CCN(Cc2ccccc2)CC1 (stereo not drawn),x,x,-1.2,x,x,x,x
O=C(COC(=O)Cc1ccc(F)cc1)NC(=O)NC1CCCC1,-2.5,5.4,-5.2,8.9,-2.2,x,x
COc1ccc(Cl)cc1NC(=O)c1cc(-c2ccccc2O)n[nH]1,0.4,-0.2,0.7,-71.4,11.9,x,x
Cc1cccc2sc(NNC(=O)c3ccc(S(=O)(=O)N4CCCC(C)C4)cc3)nc12 (stereo not drawn),-41.6,16.7*,5.2,-74.8,12.7,8.1,2.6
COc1cc(C(=O)N2CCCCC2c2cc(C(=O)NCc3cccnc3)no2)cc(OC)c1C (stereo not drawn),x,x,-6.6,x,x,x,x
CCOC(=O)N1CCC(NC(=O)CCCN2C(=O)CSc3ncccc32)CC1,-3.3,-3.1,-0.7,4.7,-0.8,x,x
CC1=NNC(=O)/C1=C\c1cn(-c2ccccc2)nc1-c1cccs1,-45.2,16.9*,-0.9,-28.1,3.9,3.3,1.7
COc1ccc([C@@H]2C[C@@H](c3ccccc3)Oc3cc(C)cc(C)c32)cc1,-68.2,25.3*,-3.0,1.1,-0.2,3.2,1.8
CC(C)NC(=O)C1(C)CCN1Cc1cccc(C#N)c1 (stereo not drawn),x,x,0.1,x,x,x,x
CCc1nc2c(OCc3ccc(C#N)cc3)cccn2c1N(C)C(=O)c1ccc(C)cc1,x,x,-4.9,x,x,x,x
COc1ccccc1C(CNC(=O)c1cccc(NS(=O)(=O)c2ccc(C)c(F)c2)c1)N1CCCC1 (stereo not drawn),-96.5,44.2*,-9.0,-4.1,0.6,2.1,40.8*
O=C(c1ccc(Cl)c(S(=O)(=O)N2CCCCCC2)c1)N1CCN(c2ccccn2)CC1,-89.6,24.9*,0.3,-11.9,2.2,1.3,31.2*
CC(C)(C)c1cc(C(=O)NNc2cc(C(F)(F)F)ccc2Cl)n(Cc2ccccc2)n1,15.3,18.3*,-2.1,-88.8,17.7,12.2,15.6
COc1ccc(C(=O)Nc2cccc([N+](=O)[O-])c2)cc1Br,-46.9,18.7*,-2.2,-51.4,12.2,8.0,-0.2
CCOc1ccc(NC(=O)Nc2nc(SCC)ns2)cc1,24.1,18.4*,6.8,-76.8,15.0,2.4,4.9
O=C(Nc1ccc(N2CCCC2)cc1)c1ccc(Br)cc1,-0.5,0.1,-7.6,4.7,-1.0,x,x
CC(C)(C)c1ccc(OCC(=O)N2CCN(c3ccccn3)CC2)cc1,-37.0,15.1*,-2.0,0.5,-0.1,17.6,17.4*
O=C(Cn1cnc2c(nnn2-c2ccccc2)c1=O)N1CCOCC1,-155.8,27.7*,-1.0,10.2,-1.7,6.4,8.1
O=c1[nH]c2ccccc2cc1-c1nnn(-c2ccc(Cl)c(Cl)c2)n1,-61.4,17.9*,-7.1,20.6,-3.8,2.4,-2.5
COc1ccccc1N1CCN(C(=O)Cn2c(=O)[nH]c3ccsc3c2=O)CC1,6.4,-2.1,-0.3,14.7,-2.8,x,x
Nc1ccc(-c2n[nH]c(=O)c3ccccc23)cc1N,-50.5,21.2*,0.3,-9.0,1.9,2.7,13.5
Cc1ccccc1NC(=O)C(C)OC(=O)CCC(=O)c1ccccc1 (stereo not drawn),x,x,10.5,x,x,x,x
SMILES,HTR5A inv ag,HTR5A ag ctr,m5-HT2A agonist,OPRM1-OPRD1 inv,MOR-DOR ag-1,MOR-DOR ag-2,HTR5A ag confirm
CCOCCCNc1nc2c(C)cccn2c(=O)c1/C=C1\SC(=S)N(CC(C)C)C1=O,-10.1,-3.6,0.8,0.3,-0.1,x,x
Cc1ccc(NC(=O)C2CCN(c3ncnc4sc(C)c(C)c34)CC2)cc1S(=O)(=O)N(C)C,-53.7,19.5*,-9.7,-9.5,1.5,-2.1,-1.8
COc1ccccc1CNC(=O)CN(c1ccc(C)cc1)S(=O)(=O)c1c(C)n[nH]c1C,-12.4,2.3,0.7,3.0,-0.6,x,x
O=c1[nH]c(C2CCN(S(=O)(=O)c3ccccc3C(F)(F)F)CC2)nc2c1nnn2Cc1ccccc1,-46.6,15.7*,11.2,-21.2,2.6,-0.1,4.7
COc1ccc(C(c2nnnn2C(C)(C)C)N2CCN(c3nc4ccccc4s3)CC2)cc1OC (stereo not drawn),-23.5,-2.9,-2.6,4.4,-1.0,x,x
Cc1cc(F)ccc1C(O)c1ncc(-c2ccccc2F)[nH]1 (stereo not drawn),x,x,1.8,x,x,x,x
O=C(NCc1cccc(C(F)(F)F)c1)c1ccc2nc([C@H]3C[C@H](O)[C@@H](CO)O3)[nH]c2c1,x,x,-11.0,x,x,x,x
COc1ccc(NC(=O)C(=O)NCCO)cc1Cl,-12.5,15.1*,3.6,-3.2,0.5,-0.4,-9.1
N/C(=N\OC(=O)c1ccc2ccccc2c1)c1ccccn1,-42.3,16.2*,2.6,-21.6,4.2,-0.6,-1.1
COc1ccc(C2CCCCCN2C(=O)C2CCN(S(=O)(=O)c3ccc(C)cc3)CC2)cc1 (stereo not drawn),x,x,-4.4,x,x,x,x
Fc1ccc(N2CCN(C(=S)NCc3ccco3)CC2)cc1,1.5,-0.5,-7.2,2.4,-0.5,x,x
COc1ccccc1NCC(=O)N/N=C/c1sccc1C,-73.5,26.2*,0.6,-16.0,3.0,1.8,6.0
Cc1ccc(S(=O)(=O)CCC(=O)OCC(=O)N2c3ccccc3CC2C)cc1 (stereo not drawn),-75.6,29.0*,9.3,-3.8,0.6,0.3,33.1*
CCCc1cc(=O)oc2cc(OCC(=O)NCCc3c[nH]c4ccccc34)ccc12,4.6,18.8*,3.3,-67.1,13.3,225.9*,56.2*
CCCCC[C@@H](C)N1C[C@H](COCc2ccccc2)Oc2cc(N3CC[C@H](O)C3)ccc2S1(=O)=O,x,x,-11.2,x,x,x,x
Cc1cccc(N(CC(=O)NC2CCCC2)C(=O)c2c(C)noc2C)c1,-4.7,1.1,2.1,15.5,-2.7,x,x
CCCN(C)C1CN(Cc2cn(CCCC(=O)OC)nn2)S(=O)(=O)C1 (stereo not drawn),x,x,1.4,x,x,x,x
C=CCn1c(C(C)n2c(-c3cnccn3)nc3ccccc32)nc2ccccc21 (stereo not drawn),x,x,1.9,x,x,x,x
N#CC(C#N)c1ccnc2ccccc12,x,x,-5.5,x,x,x,x
CCCCOc1ccc(C(=O)NCCN2CCC(n3c(=O)[nH]c4ccccc43)CC2)cc1,x,x,-4.3,x,x,x,x
Cc1ccc(NC(=O)CN2CCN(C(=O)c3ccco3)CC2)cc1,-2.1,0.8,-0.7,12.4,-2.3,x,x
O=C(COc1ccc2c(c1)OCO2)Nc1ccc2c(c1)oc1ccccc12,-58.2,16.0*,0.0,-18.1,3.4,6.2,8.2
O=C(Nc1ccc2c(c1)oc1ccccc12)c1ccc2c(c1)OCO2,1.4,7.2,-6.3,-20.6,4.0,x,x
